This is a sample that favours compounds with a hit; in the whole collection about 10% have one here.
HEK cytotox: kills HEK 293 cells | HEK 293 viability, ATP luminescence (CellTiter-Glo), 48-72 h | Potency, µM (top dose mostly 115 µM), for inactives: top-dose activity change, negative = cytotoxicity, hits mostly inhibitors | 6.6% of 94,000 active; note: % is set by controls: 0 for no effect and ±100 for the full control effect; nearly all actives have a fitted effect of over 60% in size
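Luminescence from cellular ATP, measured with CellTiter-Glo, indicates HEK 293 viability. Cells plated at 250 cells/well are treated with compound for 48 or 72 hr at 37 degree Celsius before reagent addition.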
hNpr1 antagonist: antagonists of human natriuretic peptide receptor Npr1; P16066; HEK293 hNpr1 GloSensor cGMP, ANP-stimulated luminescence; Potency, µM (top dose mostly 46.3 µM), for the others: at the top dose activity change, negative = inhibition, actives largely listed as inhibitors; 1.6% of 76,000 active; calls by dose curve; note: % is set by controls: 0 for no effect and ±100 for the full control effect; nearly all actives have a fitted effect of over 60% in size
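HEK293 cells stably expressing human Npr1 and cGMP GloSensor pGS-40F, loaded 2 h with 2% GloSensor reagent, given compound 30 min at room temperature. Luminescence read before and 20 min after 0.1 nM hNppA.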
FLuc inh: Photinus pyralis luciferase inhibition. P08659. purified P. pyralis luciferase, luminescence, biochemical. Potency, µM (highest dose often 115 µM), actives largely listed as inhibitors. AID 1347043. 2.5% of 76,000 active; note: % is set by controls: 0 for no effect and ±100 for the full control effect; nearly all actives have a fitted effect of over 65% in size
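Purified 10nM P. pyralis luciferase with 10uM D-luciferin and 10uM ATP in 50mM Tris acetate pH 7.5, 10mM Mg acetate, 0.01% Tween-20, 0.05% BSA. qHTS titration; luminescence read by CCD imager.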
3T3 cytotox: NIH 3T3 cell cytotoxicity; NIH 3T3 viability, CellTiter-Glo ATP luminescence, 48-72 h; Potency, µM (titrated, usually from 96.7 µM), inactives show top-dose activity change, negative = cytotoxicity, usual class: inhibitors; 4.3% of 94,000 active; AID 1345082; note: % is set by controls: 0 for no effect and ±100 for the full control effect; nearly all actives have a fitted effect of over 55% in size
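NIH 3T3 cells at 400 cells/well received 23 nL of compound by pintool and were incubated 48 or 72 h at 37 °C. Viability was read as ATP-coupled CellTiter-Glo luminescence.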
GPT2 inhibitor: GPT2 alanine aminotransferase inhibition. Q8TD30. Recombinant GPT2, coupled pyruvate oxidase/HRP Amplex Red fluorescence. Potency, µM (highest dose often 57.7 µM), for inactives: at the top dose activity change, negative = inhibition, hits mostly inhibitors. 0.25% of 100,000 active. AID 1671188; note: % is set by controls: 0 for no effect and ±100 for the full control effect; nearly all actives have a fitted effect of over 60% in size
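Fluorescence read-out: pyruvate from GPT2 turnover coupled to pyruvate oxidase, HRP and Amplex Red (0.2mM ThPP, 0.2U/mL PO and HRP, 50uM Amplex final). Substrates 250uM a-KG, 2mM L-alanine; enzyme 10ng/uL; 30 min RT.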
NPR1 antag cnf: hNpr1 antagonism, confirmation assay; 76% of 1,400 active; HEK293 hNpr1 cGMP GloSensor luminescence, ANP-stimulated; shares compounds with hNpr1 antagonist; Potency, µM (series often up to 57.6 µM), for the others: at the top dose activity change, negative = inhibition, usual class: inhibitors; calls by dose curve; note: nearly all actives have a fitted effect of over 70% in size
Npr2 selectivity: hNpr2 antagonism, selectivity versus Npr1; shares compounds with hNpr1 antagonist; HEK293 hNpr2 GloSensor cGMP luminescence, CNP-stimulated; Potency, µM (top dose mostly 57.6 µM), without a hit: at the highest dose activity change, negative = inhibition, most hits filed as inhibitors; 67% of 1,400 active; calls by dose curve; note: nearly all actives have a fitted effect of over 70% in size
FLuc counter: FLuc enzyme inhibition, Npr1 counter-screen; shares compounds with hNpr1 antagonist; purified FLuc enzyme, luminescence, Km substrate; Potency, µM (titrated, usually from 57.6 µM), for the others: at the top dose activity change, negative = inhibition, usual class: inhibitors; 0.7% of 1,400 active; AID 1347047; note: series mostly up to about 58 µM; 0% is about no effect
GloSensor ctrl: counter-screen for Npr1 antagonists: GloSensor control cell line | HEK293 GloSensor cGMP, SNP-stimulated, luminescence | shares compounds with hNpr1 antagonist | AID 1347051 | Potency, µM (titrated, usually from 57.6 µM), without a hit: top-dose activity change, negative = inhibition, actives largely listed as inhibitors | 69% of 1,400 active; calls by dose curve; note: % is set by controls: 0 for no effect and ±100 for the full control effect; nearly all actives have a fitted effect of over 70% in size
* hit, by the source's call; i = inactive; ? = inconclusive; . = no result given; [ ] = another dose, or the depositor's remark. Unless noted, calls come from the whole dose curve; as a rule, active = well fitted curve in the direction sought with a large enough effect; inconclusive = small, poorly fitted or top-dose-only effect, or another doubt; inactive = no such curve, though single readings can be large; an effect the other way counts as inactive or inconclusive. Potency is the fitted concentration of half-maximal effect.

SMILES	HEK cytotox	hNpr1 antagonist	FLuc inh	3T3 cytotox	GPT2 inhibitor	NPR1 antag cnf	Npr2 selectivity	FLuc counter	GloSensor ctrl
COc1ccc(C)cc1C(=O)N1CCc2onc(-c3ccccc3F)c2C1	28.2µM*	14.1µM*	i	-29.4%	-1.6%	24.3µM*	21.7µM*	-0.9%	21.7µM*
Cc1cccc(CN2CCCC3(CCN(c4nc5ccccc5o4)C3)C2=O)c1 (stereo not drawn)	?	0.4%	?	?	?	.	.	.	.
O=C(Nc1ccc2c(c1)C(=O)N1CCC[C@H]1C(=O)N2)c1cc(-c2ccccc2)n[nH]1	-5.6%	2.5%	i	?	4.1%	.	.	.	.
O=C(c1ccccc1F)N1CCn2c(nnc2-c2ccccc2)C1	-16.2%[172 µM]	0.0%[70.6 µM]	i	-22.5%[138 µM]	3.9%[88.5 µM]	.	.	.	.
COc1cc(CNC(=O)c2ccc3c(c2)N(C(=O)c2ccc(F)cc2)CC3)cc(OC)c1	?	?	i	?	3.1%	21.7µM*	24.3µM*	2.7%	21.7µM*
O=C1Nc2ccccc2CN(CC2CCCCC2)C12CCNC2 (stereo not drawn)	89.1µM*	.	.	22.4µM*	-1.5%	?	13.5µM*	4.4%	-7.4%
Cc1noc(C)c1CCC(=O)NC1CCCc2c1[nH]c1c(Cl)cccc21 (stereo not drawn)	?	-30.1%	i	35.5µM*	-16.6%	?	?	0.5%	?
O=C(C1CCN([S+](=O)([O-])c2ccccc2)CC1)N1CCC(c2nc3ncccc3[nH]2)CC1	1.7%	.	.	-13.6%	0.4%	.	.	.	.
COCC(=O)NC1CCN(C(=O)c2ccc(-c3ccc(OC)nn3)cc2)C1 (stereo not drawn)	-30.0%	.	.	0.5%	.	.	.	.	.
O=C1c2cnc(-c3ccccc3C(F)(F)F)nc2OCCN1Cc1ccccc1	?	-1.4%[70.6 µM]	i	-29.3%[138 µM]	-12.4%[88.5 µM]	.	.	.	.
Cc1ccc(CN2CCN(C(=O)c3ccc4c(c3)C(O)CCCCCN4C)CC2)cc1 (stereo not drawn)	39.8µM*	11.2µM*	i	?	i	21.7µM*	19.3µM*	0.6%	17.2µM*
Cc1nnnn1CCCN1CCc2onc(-c3ccc(C(F)(F)F)cc3)c2C1	?	-2.9%	i	-28.4%	?	.	.	.	.
CNC(=O)c1cc(C2CC2)nc2onc(C3CCN(C(=O)c4ccccc4C)C3)c12 (stereo not drawn)	-19.5%	.	.	-24.2%	.	.	.	.	.
O=C1NCCCCCCN(C(=O)CCc2ccccc2)[C@H]2C[C@H](c3nc(-c4cnccn4)no3)C[C@@H]12	-10.5%	0.7%	i	-24.3%	-13.0%	.	.	.	.
COc1ccc(OCC2(C)COc3ccc(C(=O)Nc4ccccc4)cc3N2)cc1 (stereo not drawn)	?	25.1µM*	i	?	-4.4%[88.5 µM]	35.3µM*	35.3µM*	-5.6%[86.2 µM]	35.3µM*
CCN(C)C(=O)CCc1c(C)nn(-c2cccc(C)c2)c1Oc1ccc(F)cc1F	?	-3.4%	i	?	i	.	.	.	.
O=C(C1CC1)N1CC(Oc2ccc(-c3noc(C4CCOCC4)n3)cc2)C1	?	10µM*	i	?	-16.2%	9.68µM*	10.9µM*	-11.0%	9.68µM*

Screening data deposited in PubChem by National Center for Advancing Translational Sciences (NCATS).
